Screening data from PubChem.
These entries were drawn from the full list.
aSyn 5UTR act – Activators via SNCA 5'UTR binding, MLPCN; alpha-synuclein 5'UTR reporter, activators screen; hit rate 7.1% among 300,000; activity score, % (tested at 7.5 µM), hits read low; in the data active means activity score below about -60%
The depositor's hits bear a star.

SMILES | aSyn 5UTR act
Oc1ccccc1/C=N/Nc1nccnc1Cl | 88
CC(=O)c1cccc(NC(=O)c2cc3nc(C)cc(C)n3n2)c1 | -139*
Cc1scc(C(=O)N/N=C/c2ccco2)c1C | -86*
O=C(NNc1cccc(Cl)n1)c1ccc(Cl)cc1Cl | -81*
c1ccn2c(SCc3ccc4c(c3)OCO4)nnc2c1 | -93*
O=C1c2ccccc2C(=O)C1c1nccc2ccccc12 | 99
Cc1cccc(N/N=C/c2ccncc2)c1 | -109*
Cn1c(C(=O)NCCc2c[nH]c3ccccc23)cc2sccc21 | -237*
C=CCOc1c(Cl)cc(CNc2ccc(C)c(Cl)c2)cc1OC | 85
CCOc1ccc(NS(=O)(=O)c2cc(OC)ccc2OC)cc1 | -91*
O=C(NCCc1ccccc1)c1ccc(Cl)nc1 | -169*
Cc1ccccc1C(=O)c1cccn1CC(=O)NCc1ccccc1Cl | -100*
CCCOc1ccc(NC(=O)C2CC(=O)N/C(=N/N=C(C)/C=C/c3ccc(N(C)C)cc3)S2)cc1 (stereo not drawn) | -79*
CC1CC(c2ccccc2)=Nc2ccccc2N1 (stereo not drawn) | -100*
C/C(=N\NC(=O)c1ccccc1F)c1cccc(NC(=O)c2ccccc2)c1 | -94*
CC(/C=N/NC(=O)c1ccc(Cn2cc([N+](=O)[O-])cn2)o1)=C\c1ccccc1 | -75*
c1ccc2c(c1)NC1(CCCC1)n1c-2nc2ccccc21 | -141*
CCc1nnc(NC(=O)C2Cc3ccccc3CN2S(=O)(=O)c2c(C)c(C)cc(C)c2C)s1 (stereo not drawn) | -104*
Oc1ccc(-c2nc3ccccc3s2)cc1 | -68*
CCCC(=O)Nc1ccc(-c2nc3ncccc3o2)cc1 | -181*
COc1cc(NC(=O)N2CCNC2=O)cc(C(=O)Nc2cccc(C(F)(F)F)c2)c1 | 68
Cc1nc2ccc(C(=O)Nc3cccc([N+](=O)[O-])c3)cc2s1 | -127*
O=C(Nc1nnc(Cc2ccccc2F)s1)Nc1ccccc1F | -99*
COc1cccc(-c2nc(-c3ccccn3)no2)c1OC | -219*
Cc1cc(C)c(C#N)c(SCC(=O)Nc2nonc2N)n1 | -87*
SMILES | aSyn 5UTR act
CCOc1cc(/C=N/NC(=O)Nc2ccccc2)ccc1O | -197*
Cc1ccc(S(=O)(=O)CCSc2n[nH]c(=O)n2-c2ccc3c(c2)OCCO3)cc1 | -72*
COc1ccc(OC)c(/C=N/N(C)c2ccccc2)c1 | -187*
COc1ccc2c(C)nc(Nc3nc(-c4ccccc4)cc(=O)[nH]3)nc2c1 | -635*
CC1CCCCC1NC(=O)Cn1nnc2ccccc2c1=O (stereo not drawn) | 61
Cc1occc1C(=O)Nc1ccc2c(c1)OCO2 | -144*
O=C(O)c1ccc(N/N=C/C=C/c2ccccc2[N+](=O)[O-])cc1 | -127*
COc1cc(Cl)ccc1OCc1cc(C(=O)N2C[C@@H]3CCC[C@H]2C3)no1 | -176*
O=C(CSc1ccc(F)cc1)NC1CCCCC1 | -69*
Cc1ccn2cc(CSc3ccccc3)nc2c1 | -88*
Cc1cc(=O)[nH]c(N/N=C/c2sccc2C)n1 | -90*
Cc1cccc(Nc2ncc3c(n2)CC(C)CC3=O)c1 (stereo not drawn) | -127*
CCc1nnc(NC(=O)CSc2ccc(-c3ccc(-n4cccn4)cc3)nn2)s1 | -98*
COc1cccc(NC(=O)Nc2ccc3nsnc3c2)c1 | -183*
COc1ccc(/C=C/c2nnc(NC(C)=O)s2)cc1 | -117*
CCc1ccc2oc(-c3cccc(NC(=O)c4cccnc4)c3)nc2c1 | -167*
COc1ccc(-c2csc(Nc3ccccn3)n2)cc1OC | -170*
COC(=O)c1cccc(NC(=O)c2cc3sccc3n2C)c1 | -76*
N#C/C(=C(/O)c1ccc(-c2cccc([N+](=O)[O-])c2)o1)c1nc2ccccc2s1 | -105*
Cc1sc2ncnc(Sc3ccccc3C(=O)Nc3ccc(Br)cc3)c2c1C | -86*
Nc1nc(Nc2ccccc2)nc(NCc2ccccc2)c1[N+](=O)[O-] | 84
Cc1cc(C(=O)CSc2cccc[n+]2[O-])c(C)n1-c1ccc(OC(F)F)cc1 | -103*
O=C(Nc1ccc(CN2CCCCC2)cc1)c1c(F)c(F)c(F)c(F)c1F | -63*
O=C(/C=C/Nc1ccc(F)c(F)c1)c1cccs1 | -374*
CCOc1cc(CNc2ccc3c(c2)CCC3)ccc1OC | -163*
SMILES | aSyn 5UTR act
Fc1cccc(/C=N/NC(=S)Nc2ccccc2Cl)c1 | -231*
O=C(O)c1ccccc1C(=O)NNc1cccc(Cl)n1 | -108*
NC(=O)c1cnn(-c2cc(Oc3ccccc3)ncn2)c1N | -66*
Cc1noc(C)c1COc1ccc(CC(=O)NCc2ccccc2)cc1 | 72
CC(C)Cc1cc(C(=O)Nc2ccc3c(c2)OCO3)no1 | -184*
CCOC(=O)C1CCN(c2c(Nc3ccc4c(c3)OCCO4)c(=O)c2=O)CC1 | -78*
Cc1nc2ccccc2c(=O)n1NCc1cc(Br)cs1 | -81*
CCn1cc(SCC(=O)N2CCOCC2)c2ccccc21 | -114*
Nc1c(C(=O)Nc2cccc(C(=O)O)c2)sc2nc3c(cc12)CCCC3 | 77
CC1=NN(c2ccccc2)C(=O)/C1=C\c1cn(CCC#N)nc1-c1ccc(Cl)cc1 | -85*
O=C(/C=C/c1ccccc1)Nc1cccnc1Cl | -84*
CCOc1ccc(-c2ccc(SCC(=O)NCC3CCCO3)nn2)cc1 (stereo not drawn) | -67*
C(=N\Nc1nc2ccccc2[nH]1)/c1cccs1 | -172*
O=C(Nc1cccc(Cl)c1)c1ccc2c(c1)OCCO2 | -123*
Cc1ccc2nc(SC(C)C(=O)N3CCCCC3)[nH]c2c1 (stereo not drawn) | -81*
CCN(CC)c1ccc(NC(=O)c2cc(Cl)ccc2OC)cc1 | -63*
CCC1CCCCN1C(=O)c1ccc(OC2CCN(C(=O)CCOC)CC2)cc1 (stereo not drawn) | -82*
Cc1ccc(NC(=O)C(=O)NC(C)C2COc3ccccc3O2)cc1 (stereo not drawn) | -71*
Cc1ccc(NC(=O)Nc2ccc3c(c2)OCO3)c(OC(F)F)c1 | -106*
COc1cccc(/C(C)=N/N=C(\C)c2cccc(OC)c2)c1 | -275*
Cc1ccc(-c2csc(N/N=C/c3ccco3)n2)cc1 | -232*
CC1(C)CC(=O)c2sc(NC(=O)C3COc4ccccc4O3)nc2C1 (stereo not drawn) | -101*
COc1ccc(NC(=O)N2CCCC(c3nc(-c4ccc(OC)cc4)no3)C2)cc1 (stereo not drawn) | -94*
COc1ccc2[nH]cc(C(=O)CN3CCC(C)CC3)c2c1 | -177*
COc1cc(C)ccc1OCc1cc(C(=O)NC(C)Cn2cncn2)no1 (stereo not drawn) | -155*
SMILES | aSyn 5UTR act
Cc1cccc(N/N=C/c2ccccc2O)c1 | -182*
O=C(CSc1nnc(-c2ccc(F)cc2)o1)N1CCCC1 | -114*
Cc1ccc(CSCC(=O)Nc2ccccc2C(=O)O)cc1 | -94*
CCOc1ccc(/C=N/NC(=O)Cc2cccs2)cc1 | -85*
Clc1cccc(Cl)c1CSc1cc2c(nn1)-c1ccccc1CC2 | -83*
O=C(COc1ccc(F)cc1)c1c(O)cc(O)cc1O | -79*
CCCCC(=O)Nc1ccc2c(c1)nc1n2CCSC1 | -84*
CN(C)c1ccc(N=Cc2nc(-c3ccccc3)oc2O)cc1 | -95*
COc1ccc(CN=Cc2[nH]c3ccc(Br)c(Cl)c3c2O)cc1 | -78*
